# Test results taken from PubChem BioAssay AID1239 (SRMLSC, 2008).
# Hit rate of the full screen: of about 190,000 compounds, about 3,100 (1.6%) were called active. For the sample, actives were picked, then their nearest neighbours and some compounds at random. Values without a mark were called inactive. Rule as the data show it: active = fold change above about 3.3; inconclusive = no clear call, values can overlap the other calls; inactive = below that.
# Assay: activators of NF-kB expression in neurons, primary screen, cell-based, HTS (AID 1239)
# Conditions: human neuronal cells, NF-kB reporter expression; at 12.5 µM; hits give high values
row,SMILES,fold change
1,CC(=O)Nc1ccc(NC(=O)CN2CCCC(C)C2)c(Cl)c1 (stereo not given),4.21 (active)
2,CC1=NCCN1S(=O)(=O)c1cccc([N+](=O)[O-])c1,1.03
3,c1cnc(Nc2nc(-c3ccc4ccccc4c3)cs2)nc1,2.23
4,COc1ccc(OC)c(S(=O)(=O)NCCC(C)C)c1,1.13
5,COc1ccc(CN2CCN(Cc3cn(C)nc3-c3ccccc3)CC2CCO)c(C)c1C (stereo not given),1.01
6,O=C(OCc1ccc(Br)cc1)c1cccc(-c2nnc(-c3ccccc3)o2)c1,1.7
7,COc1cc2c(cc1OC)CN(C(=O)c1ccc(S(=O)(=O)N3CCCCCC3)cc1)CC2,0.87
8,CC(C)Cn1c(N)c(C(=O)COC(=O)CN2C(=O)C3CC=CCC3C2=O)c(=O)n(C)c1=O (stereo not given),0.78
9,O=C(CCc1nnc(CCCCc2ccccc2)o1)NC(c1cccnc1)C(F)(F)F (stereo not given),0.86
10,CC(C)(C)C(=O)CN1C2=NCCN2c2ccccc21,1.09
11,OCC1(Cc2ccccc2C(F)(F)F)CCN(Cc2cccc3cnccc23)CC1,0.85
12,Cc1cc(N)n2nc(-c3ccc(C(C)(C)C)cc3)cc2n1,5.07 (active)
13,Cc1ccc2nc(COc3ccc(N(C)S(=O)(=O)c4ccccc4)cc3)cc(=O)n2c1,1.11
14,CCOC(=O)/C(C#N)=C/c1ccc(N2CCCCC2)cc1,3.43 (active)
15,Clc1ccc(Nc2nc(-c3cccs3)cs2)nc1,12.4 (active)
16,COc1ccc(Nc2ncc(F)c(N3CCOCC3)n2)cc1,3.96 (active)
17,CCOc1cc(NC(=S)NCc2ccco2)c(OCC)cc1NC(=O)c1ccco1,1.12
18,OCCC1CN(Cc2ccc3nsnc3c2)CCN1C1CCCCC1 (stereo not given),0.99
19,COc1ccc(N2CCN(C(=S)Nc3ccc(S(N)(=O)=O)cc3)CC2)cc1,0.85
20,Cc1ccc(-c2nc3ccccc3[nH]2)cc1NC(=O)c1sc2ccccc2c1Cl,0.76
21,COC(=O)CSc1nc(C)c2ccc(OC)cc2n1,1.13
22,Fc1ccccc1/C=C1\CCCC2=C1Nc1ncnn1C2c1ccccc1F (stereo not given),4.05 (active)
23,CC(C)(C)C1CCC(C(=O)Nc2cccnc2)CC1 (stereo not given),0.97
24,C=CCNC(=O)CC12CC3CC(C1)CC(CC(=O)NCC=C)(C3)C2,1.38
25,COc1ccc(OC)c(C(=O)CSc2nnc(-c3cccs3)o2)c1,1.11
26,CC(=O)C1(C)N(O)C(C)(C)C(c2cccs2)=[N+]1[O-] (stereo not given),0.95
27,COc1cc(CN2CCNC(=O)C2CC(=O)NCCc2ncccc2C)cc(OC)c1 (stereo not given),1.05

row,SMILES,fold change
1,Brc1ccc(-c2nnc(-c3ccccc3)o2)o1,3.89 (active)
2,COCCNc1nc(N)c([N+](=O)[O-])c(NCCO)n1,0.91
3,O=C(c1cccc(C(=O)N2CCc3ccccc32)n1)N1CCc2ccccc21,0.82
4,CCn1nc(C)c(CN2CCN(Cc3ccc(OC)c(C)c3C)C(CCO)C2)c1C (stereo not given),1.19
5,COc1ccc(CN2CCCC(CNC(=O)c3ccc(F)cc3)C2)cc1OC (stereo not given),1.13
6,COc1cc(OC)cc(C(=O)OCC(=O)Nc2ccc(F)cc2F)c1,1.18
7,N/C(Cc1ccc([N+](=O)[O-])cc1)=N\OC(=O)C1CCCCC1,1.13
8,Cc1nn(-c2ccc([N+](=O)[O-])cc2)c(N)c1-c1ccccc1,6.64 (active)
9,COc1ccc(S(=O)(=O)N2CCOCC2)cc1NC(=O)CSc1ncnc2ccccc12,1.56
10,COc1c(Cl)cc(C(=O)Nc2ccc(Cl)cn2)cc1Cl,1.49
11,COCCCNC(=S)NCCNc1nc2cc(C)c(C)cc2cc1C#N,0.77
12,COc1ccc(-c2[nH]ncc2CN(C)Cc2cc(C)[nH]n2)c(F)c1,0.97
13,CC(C)C1Nc2c(C(=O)O)cccc2C(Nc2ccccc2C(=O)O)C1(C)C (stereo not given),1.41
14,CCOC(=O)Cn1nnnc1C,0.94
15,CN1CCCC(OC(=O)COc2ccc(Br)cc2)C1 (stereo not given),1.11
16,Cc1nnc(SCCCCSc2nnc(C)c(=O)[nH]2)[nH]c1=O,1.03
17,CN(C)c1ccnc2sc3c(=O)n(Cc4ccccc4)cnc3c12,0.86
18,NC(=O)C1CCN(Cc2nc3c(Br)cc(Br)cc3c(=O)[nH]2)CC1,1.47
19,O=C(OCC(=O)c1cccs1)c1ccc([N+](=O)[O-])o1,0.88
20,O=C(c1cnn(-c2ccc(Cl)cc2)c1)c1ccccc1O,6.38 (active)
21,CCn1c(SCC(=O)N(C)C2CCS(=O)(=O)C2)nnc1-c1cccs1 (stereo not given),1.03
22,COc1ccc(C(=O)NC2CCN(C(=S)NCCc3ccccc3)CC2)cc1,0.91
23,COc1cc(NC(=O)c2cccs2)ccc1NC(=O)c1ccccc1Cl,0.87
24,CCn1nc(C)cc1C(=O)N1CCCC(C(=O)c2cccc(OC)c2)C1 (stereo not given),1.1
25,Cc1c(NC(=O)CSc2cccc3cccnc23)c(=O)n(-c2ccccc2)n1C,7.73 (active)
26,Cc1cccc(NC(=S)NCCc2ccc(F)cc2)c1C,1.04
27,O=C(NC(=S)Nc1ccc(NC(=O)c2cccs2)cc1)c1ccc([N+](=O)[O-])cc1,1.11

row,SMILES,fold change
1,COc1ccc(C(=O)CSc2nnnn2C)c(OC)c1,1
2,N#Cc1c(NC(=O)C2CCCO2)sc2c1CCCCC2 (stereo not given),1.1
3,COC(c1ccccc1)c1nnc(CCC(=O)N2CCN(CCOc3ccccc3)CC2)o1 (stereo not given),1.23
4,O=C(Nc1nc(-c2ccncc2)cs1)C1COc2ccccc2O1 (stereo not given),1.25
5,CCC(=O)Oc1cccc(C(=O)Nc2ccc(-c3nnc(-c4ccco4)o3)cc2)c1,0.99
6,O=C(O)/C=C/c1cn(Cc2ccccc2)nc1-c1cccs1,1.06
7,COc1ccc(N2CCN(c3ccc([N+](=O)[O-])cc3Cl)CC2)cc1,0.93
8,Cc1cc(C(=O)N/N=C\C(Br)=C\c2ccccc2)c(C)o1,1.27
9,CCN(CC)C(=O)C(=O)c1cn(CC(=O)NCc2ccc3c(c2)OCO3)c2ccccc12,1.39
10,Cc1csc(NC(=O)Nc2ccccc2[N+](=O)[O-])n1,3.38 (active)
11,CC(C)CCN1CCN(Cc2ccc(C(F)(F)F)cc2)CC1CCO (stereo not given),0.9
12,Cn1cnc(C(F)(F)F)c1-c1ccc([N+](=O)[O-])cc1,1.2
13,CN(C)c1ccc(C2Nc3ccccc3C(=O)N2NS(=O)(=O)c2ccccc2)cc1 (stereo not given),0.87
14,CN1CCNC(=O)C1CC(=O)N1CC=C(c2ccc(F)cc2)CC1 (stereo not given),1.04
15,CCN(CC(=O)NCc1cccs1)C(=O)c1ccccc1F,1.01
16,CC(=O)c1sc(NC(=O)c2ccc(C)cc2)nc1C,3.36 (active)
17,CC(C)C(=O)OCC(=O)Nc1ccc2c(c1)CCC2,1.06
18,CCOC(=O)CSC1=N/C(=C/c2ccc(-n3cncn3)cc2)C(=O)N1C(C)=O,4.34 (active)
19,Cc1ccc(C(=O)N/C(=C\c2cccs2)C(=O)NCCc2ccccn2)cc1C,1.8
20,COc1cc(C(=O)NCc2ccc(-n3cccc3)cc2)cc(OC)c1OC,1.25
21,O=C(Nc1nc(-c2cccnc2)cs1)c1ccccc1F,1.73
22,O=C(Nc1ccccc1)c1cc2ccccc2[nH]1,3.43 (active)
23,O=C(Nc1ccc2nccnc2c1)c1ccco1,1.46
24,Cc1ccc(-n2c(C)cc(C(=O)CSc3nnc4ccccn34)c2C)cc1,3.7 (active)
25,COc1ccc2oc(-c3cccc(NC(=O)CSc4ccc(Cl)cc4)c3)nc2c1,5.09 (active)
26,CCCCOc1ccc(-c2nnc(-c3ccco3)o2)cc1,3.49 (active)
27,CCn1c(=S)[nH]c2sc3c(c2c1=O)CCCCC3,1.2

row,SMILES,fold change
1,CCCC(=O)Nc1ccc(C(=O)NCCCn2ccnc2)cc1,1.01
2,COc1ccc(-c2ccc(CCC(=O)O)n2-c2ccc(O)cc2)cc1,0.84
3,C#CCSc1nnc(-c2sc3ccccc3c2Cl)o1,3.81 (active)
4,CCOc1ccc2nc(C(=O)N3CCCC(C)C3)sc2c1 (stereo not given),8.66 (active)
5,CCOc1ccc2nc(SC(CC)C(=O)Nc3cc(C)on3)sc2c1 (stereo not given),0.94
6,Cc1cc(=O)oc(C)c1C(=O)N1CCCCC1,1.16
7,CN(CCc1ccccn1)C(=O)CCC1CCCN(Cc2ccccc2OC(F)F)C1 (stereo not given),1.15
8,Cc1csc(=Nc2ccccc2)n1CCO,1.05
9,C/C(=N/OC(=O)c1c(-c2c(F)cccc2Cl)noc1C)c1cnccn1,1.2
10,NC(N)=N/N=C/c1ccc(Cl)c([N+](=O)[O-])c1,1.03
11,CCOC(=O)c1c(N)nn(C(=O)c2ccccc2)c1-c1ccccc1,1.07
12,C/C(=N\Nc1ncc(Cl)cc1Cl)c1ccc(S(=O)(=O)NCc2ccco2)cc1,1.29
13,OCCNc1nc2ccccc2[nH]1,1.02
14,O=c1oc2c(CN3CCCCC3)c(O)ccc2c2c1CCCCC2,1.01
15,COc1ccc(-c2nnc3ccc(SCc4ccccc4)nn23)cc1,0.97
16,COc1cc(NC(=S)NCc2ccc(S(N)(=O)=O)cc2)cc(OC)c1,1.03
17,Cc1cc(OCC(=O)NC2CCN(C)CC2)ccc1[N+](=O)[O-],0.99
18,CN1CCN(CC#CCC2(O)c3ccccc3-c3ccccc32)CC1,1.01
19,COc1ccc(OC)c(NC(=O)CN2CCN(C(=O)c3ccco3)CC2)c1,1.07
20,Cc1c(NC(=O)CSc2nnnn2-c2ccc(C(=O)O)cc2)c(=O)n(-c2ccccc2)n1C,1.04
21,CCOc1ccc(-c2nnc(-c3ccco3)o2)cc1,2.85
22,COc1ccc(-c2cn3ccsc3n2)cc1,5.24 (active)
23,O=C(O)CSc1nnc(-c2ccc3c(c2)OCO3)n1-c1ccccc1,1.41
24,CSc1nc2c(c(=O)[nH]1)C(c1cccc(Cl)c1Cl)CC(=O)N2 (stereo not given),1.18
